Experimental data: article PMC10313818

Experiments:
Test in all cases: cross-linking mass spectrometry
Details in all cases: not determined
ACACA = ACACA (UniProt Q13085)
COX7C = COX7C (UniProt P15954)
HSDL2 = HSDL2 (UniProt Q6YN16)
IDH3G = IDH3G (UniProt P51553)
ADCK1 = ADCK1 (UniProt Q86TW2)
ALDH3A2 = ALDH3A2 (UniProt P51648)
APOO = APOO (UniProt Q9BUR5)
ATP5PF = ATP5PF (UniProt P18859)
COQ3 = COQ3 (UniProt Q9NZJ6)
GUF1 = GUF1 (UniProt Q8N442)
HADHA = HADHA (UniProt P40939)
MTRF1L = MTRF1L (UniProt Q9UGC7)
NOCT = NOCT (UniProt Q9UK39)
OGDH = OGDH (UniProt Q02218)
OGDHL = OGDHL (UniProt Q9ULD0)
PDSS1 = PDSS1 (UniProt Q5T2R2)
PHB2 = PHB2 (UniProt Q99623)
PMPCA = PMPCA (UniProt Q10713)
PRDX6 = PRDX6 (UniProt P30041)
RMND1 = RMND1 (UniProt Q9NWS8)
SAMM50 = SAMM50 (UniProt Q9Y512)
SDHA = SDHA (UniProt P31040)
SIRT3 = SIRT3 (UniProt Q9NTG7)
SLC25A19 = SLC25A19 (UniProt Q9HC21)
SPRYD4 = SPRYD4 (UniProt Q8WW59)
TBRG4 = TBRG4 (UniProt Q969Z0)
TUFM = TUFM (UniProt P49411)

Chain of TOMM20, Q15388 (Q15388 whole entry): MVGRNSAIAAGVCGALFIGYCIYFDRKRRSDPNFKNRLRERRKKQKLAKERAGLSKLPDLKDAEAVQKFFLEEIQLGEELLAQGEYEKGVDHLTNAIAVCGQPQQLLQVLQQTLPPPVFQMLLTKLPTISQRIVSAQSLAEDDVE
Chain of OGDHL (Q9ULD0 whole entry): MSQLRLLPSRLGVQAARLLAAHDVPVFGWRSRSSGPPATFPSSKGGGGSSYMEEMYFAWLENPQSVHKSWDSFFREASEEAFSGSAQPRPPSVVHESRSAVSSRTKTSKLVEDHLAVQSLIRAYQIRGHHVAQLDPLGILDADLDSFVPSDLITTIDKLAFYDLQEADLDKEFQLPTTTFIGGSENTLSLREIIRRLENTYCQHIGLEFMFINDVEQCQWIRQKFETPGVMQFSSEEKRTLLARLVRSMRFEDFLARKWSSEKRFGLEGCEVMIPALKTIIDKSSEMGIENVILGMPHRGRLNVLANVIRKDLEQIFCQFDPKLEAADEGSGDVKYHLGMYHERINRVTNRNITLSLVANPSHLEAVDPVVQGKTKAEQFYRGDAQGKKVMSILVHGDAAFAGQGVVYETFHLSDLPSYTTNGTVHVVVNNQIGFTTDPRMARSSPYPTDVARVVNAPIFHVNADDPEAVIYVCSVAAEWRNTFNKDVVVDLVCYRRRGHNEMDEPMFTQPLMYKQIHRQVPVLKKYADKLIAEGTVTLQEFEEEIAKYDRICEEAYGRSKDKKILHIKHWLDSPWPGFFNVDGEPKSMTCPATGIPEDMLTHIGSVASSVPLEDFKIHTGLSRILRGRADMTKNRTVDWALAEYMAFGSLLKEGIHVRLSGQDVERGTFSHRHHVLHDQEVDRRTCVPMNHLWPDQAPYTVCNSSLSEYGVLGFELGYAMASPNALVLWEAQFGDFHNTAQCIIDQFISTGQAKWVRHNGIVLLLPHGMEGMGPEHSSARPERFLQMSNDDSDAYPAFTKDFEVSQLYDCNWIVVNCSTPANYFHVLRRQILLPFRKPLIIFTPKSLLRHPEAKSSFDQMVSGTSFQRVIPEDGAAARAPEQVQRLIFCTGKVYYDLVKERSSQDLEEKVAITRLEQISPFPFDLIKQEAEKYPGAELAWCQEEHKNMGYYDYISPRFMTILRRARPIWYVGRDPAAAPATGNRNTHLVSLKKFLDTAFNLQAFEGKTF
Chain of VDAC1, P21796 (P21796 whole entry): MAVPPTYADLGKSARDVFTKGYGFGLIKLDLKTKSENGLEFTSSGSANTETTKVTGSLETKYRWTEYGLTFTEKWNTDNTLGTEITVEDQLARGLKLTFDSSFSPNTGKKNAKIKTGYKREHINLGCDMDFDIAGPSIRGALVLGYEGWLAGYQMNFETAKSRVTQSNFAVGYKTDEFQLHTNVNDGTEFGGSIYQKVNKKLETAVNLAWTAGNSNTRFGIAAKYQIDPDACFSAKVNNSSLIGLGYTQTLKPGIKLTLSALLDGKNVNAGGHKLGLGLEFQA
Chain of DHX30, Q7L2E3 (Q7L2E3 whole entry): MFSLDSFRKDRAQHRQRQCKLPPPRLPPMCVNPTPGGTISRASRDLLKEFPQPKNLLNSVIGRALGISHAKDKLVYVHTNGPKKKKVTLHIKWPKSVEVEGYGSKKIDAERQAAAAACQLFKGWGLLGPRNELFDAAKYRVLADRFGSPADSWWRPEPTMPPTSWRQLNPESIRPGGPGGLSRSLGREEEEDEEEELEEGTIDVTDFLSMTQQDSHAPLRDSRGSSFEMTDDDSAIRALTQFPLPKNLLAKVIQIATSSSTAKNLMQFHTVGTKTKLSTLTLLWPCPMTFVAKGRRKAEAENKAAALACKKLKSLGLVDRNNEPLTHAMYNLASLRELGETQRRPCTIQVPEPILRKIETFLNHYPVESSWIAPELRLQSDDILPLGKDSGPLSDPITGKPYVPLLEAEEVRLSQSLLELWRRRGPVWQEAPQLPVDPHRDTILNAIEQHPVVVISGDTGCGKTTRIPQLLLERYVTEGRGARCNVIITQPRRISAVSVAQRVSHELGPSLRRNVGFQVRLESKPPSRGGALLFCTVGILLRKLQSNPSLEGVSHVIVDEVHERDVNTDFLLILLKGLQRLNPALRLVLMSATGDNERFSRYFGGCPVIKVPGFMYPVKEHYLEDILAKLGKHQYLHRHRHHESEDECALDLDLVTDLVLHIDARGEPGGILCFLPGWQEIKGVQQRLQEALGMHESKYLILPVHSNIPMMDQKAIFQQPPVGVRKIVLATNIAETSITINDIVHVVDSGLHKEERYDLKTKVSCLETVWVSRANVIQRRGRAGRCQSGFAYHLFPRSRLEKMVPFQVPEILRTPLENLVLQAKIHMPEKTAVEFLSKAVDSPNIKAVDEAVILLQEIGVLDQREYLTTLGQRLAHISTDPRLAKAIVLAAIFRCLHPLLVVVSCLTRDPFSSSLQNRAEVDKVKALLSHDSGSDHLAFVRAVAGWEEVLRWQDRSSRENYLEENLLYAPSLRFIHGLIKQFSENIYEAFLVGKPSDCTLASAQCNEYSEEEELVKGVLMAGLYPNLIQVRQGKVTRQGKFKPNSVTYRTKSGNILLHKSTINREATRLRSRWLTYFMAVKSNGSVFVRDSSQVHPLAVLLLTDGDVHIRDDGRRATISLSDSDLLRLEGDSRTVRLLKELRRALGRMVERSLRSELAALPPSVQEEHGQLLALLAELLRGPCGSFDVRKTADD
Chain of ADCK1 (Q86TW2 whole entry): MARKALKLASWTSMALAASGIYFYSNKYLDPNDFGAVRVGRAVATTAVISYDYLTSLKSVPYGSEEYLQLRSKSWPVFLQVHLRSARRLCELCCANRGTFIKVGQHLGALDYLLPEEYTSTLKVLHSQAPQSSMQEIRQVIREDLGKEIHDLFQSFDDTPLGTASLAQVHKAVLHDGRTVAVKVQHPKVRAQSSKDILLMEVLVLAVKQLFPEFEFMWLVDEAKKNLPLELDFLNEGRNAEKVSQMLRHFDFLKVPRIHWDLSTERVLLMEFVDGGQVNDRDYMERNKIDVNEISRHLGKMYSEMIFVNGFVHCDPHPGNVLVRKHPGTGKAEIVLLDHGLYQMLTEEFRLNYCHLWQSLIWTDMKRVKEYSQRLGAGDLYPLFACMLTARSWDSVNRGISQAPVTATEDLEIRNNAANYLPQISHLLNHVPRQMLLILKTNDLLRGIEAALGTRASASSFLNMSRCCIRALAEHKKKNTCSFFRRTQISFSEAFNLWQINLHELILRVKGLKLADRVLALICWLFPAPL
Chain of HADHA, P40939 (P40939 whole entry): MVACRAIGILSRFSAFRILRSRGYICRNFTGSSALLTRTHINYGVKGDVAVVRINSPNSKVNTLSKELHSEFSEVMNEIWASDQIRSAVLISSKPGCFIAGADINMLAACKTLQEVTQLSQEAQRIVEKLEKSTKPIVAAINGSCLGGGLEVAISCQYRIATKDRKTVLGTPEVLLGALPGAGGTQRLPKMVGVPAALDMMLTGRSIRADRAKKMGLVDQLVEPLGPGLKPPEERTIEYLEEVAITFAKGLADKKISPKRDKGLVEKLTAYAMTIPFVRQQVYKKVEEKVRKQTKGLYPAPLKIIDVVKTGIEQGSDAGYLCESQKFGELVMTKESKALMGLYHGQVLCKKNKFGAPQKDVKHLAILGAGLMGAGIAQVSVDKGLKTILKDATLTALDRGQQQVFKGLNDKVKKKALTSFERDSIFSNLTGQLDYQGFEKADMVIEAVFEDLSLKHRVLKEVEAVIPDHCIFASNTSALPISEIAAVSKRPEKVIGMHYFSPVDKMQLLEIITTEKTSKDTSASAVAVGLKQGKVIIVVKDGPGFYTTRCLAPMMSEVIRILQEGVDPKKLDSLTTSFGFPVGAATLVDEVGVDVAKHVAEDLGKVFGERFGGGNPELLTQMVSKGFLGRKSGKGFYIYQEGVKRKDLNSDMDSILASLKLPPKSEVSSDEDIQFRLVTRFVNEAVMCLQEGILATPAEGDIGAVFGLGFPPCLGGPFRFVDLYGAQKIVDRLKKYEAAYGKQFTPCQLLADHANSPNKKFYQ
Chain of HADHA (P40939 whole entry): as above
Chain of PHB2 (Q99623 whole entry): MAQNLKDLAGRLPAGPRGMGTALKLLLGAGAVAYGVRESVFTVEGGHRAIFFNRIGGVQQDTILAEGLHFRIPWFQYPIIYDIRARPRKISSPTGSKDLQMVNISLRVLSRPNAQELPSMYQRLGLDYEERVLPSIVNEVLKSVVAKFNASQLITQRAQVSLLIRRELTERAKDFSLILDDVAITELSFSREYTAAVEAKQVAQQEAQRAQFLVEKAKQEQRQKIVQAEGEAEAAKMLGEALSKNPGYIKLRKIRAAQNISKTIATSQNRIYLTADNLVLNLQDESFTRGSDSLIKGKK

HSPD1, P10809
cross-linked residues (ACACA): K58 - K2167
cross-linked residues (COX7C): K58 - K34
cross-linked residues (HSDL2): K418 - K304
cross-linked residues (IDH3G): K31 - K214

NDUFC1, O43677
cross-linked residues (ADCK1): K28 - K325

HADHA, P40939
cross-linked residues (ALDH3A2): K254 - M1

GUF1, Q8N442
cross-linked residues (APOO): K351 - K27

ATP5PD, O75947
cross-linked residues (ATP5PF): K63 - K79

DHX30, Q7L2E3
cross-linked residues (COQ3): K303 - K196

ACADM, P11310
cross-linked residues (GUF1): K144 - K664

BCL2, P10415
cross-linked residues (HADHA): M1 - K254

TOMM20, Q15388
cross-linked residues (MTRF1L): K56 - K74

ALDH4A1, P30038
cross-linked residues (NOCT): K93 - M1

VDAC1, P21796
cross-linked residues (OGDH): K61 - K999

PDHA1, P08559
cross-linked residues (OGDHL): K40 - K525

NDUFV3, P56181
cross-linked residues (PDSS1): M1 - K91

PHB1, P35232
cross-linked residues (PHB2): K202 - K216

PMPCB, O75439
cross-linked residues (PMPCA): K148 - K64

COX5B, P10606
cross-linked residues (PRDX6): K57 - K63

BCKDHB, P21953
cross-linked residues (RMND1): K381 - K145

VDAC2, P45880
cross-linked residues (SAMM50): K74 - G2

SNAP29, O95721
cross-linked residues (SDHA): K124 - K517

MACROD1, Q9BQ69
cross-linked residues (SIRT3): K99 - K399

BPHL, Q86WA6
cross-linked residues (SLC25A19): V2 - V2

ATP5F1D, P30049
cross-linked residues (SPRYD4): K136 - K33

ACSM4, P0C7M7
cross-linked residues (TBRG4): K542 - K576

ACACB, O00763
cross-linked residues (TUFM): K1705 - K259
